# AMA1-RON2 inh = qHTS for Inhibitors of AMA1-RON; Towards Development of Antimalarial Drug Lead: Primary Screen; Plasmodium falciparum AMA1 (3D7) - RON2 peptide interaction; AlphaScreen AMA1-biotinylated RON2 peptide binding; Potency, µM (highest dose often 58.2 µM), inactives show at the highest dose activity change, negative = inhibition, usual class: inhibitors; 360,000 compounds, 0.2% hits; AID 720542, 2013;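 further: 0% = vehicle wells and -100% = peptide control; nearly all actives have a fitted effect of over 45% in size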
#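 AMA1 (3D7) with his tag at 25 nM final met compounds first, then biotinylated RON2 peptide at 25 nM; detection used donor plus acceptor beads, 10 µg/mL apiece, read by AlphaScreen after 30 min at room temperature.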
# HCV inh = qHTS Assay for Inhibitors of Hepatitis C Virus (HCV); Huh7.5.1 HCVcc-Cre infection, luciferase reporter, 44 h; Potency, µM (top dose mostly 41.8 µM), for inactives: top-dose activity change, negative = inhibition, most hits filed as inhibitors; 340,000 compounds, 3.4% hits; AID 651820, 2012
#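 Reporter virus HCVcc-Cre (~0.5 moi) infects cells exposed to compound; seeding density 1,000 cells/well with 4 h settling beforehand. Luminescence, 15 sec read, taken 44 h post-infection following a 15 min RT substrate incubation.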
# Pf growth 48h = Primary qHTS for delayed death inhibitors of the malarial parasite plastid, 48 hour incubation; P. falciparum luciferase growth in erythrocytes, 48 h; Potency, µM (doses to about 28.7 µM), for the others: top-dose activity change, negative = inhibition, usual class: inhibitors; 310,000 compounds, 5.9% hits
#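 Compounds are pin-transferred into medium, infected erythrocytes (2% hematocrit, 0.1% parasitemia final) are added, and plates sit one parasite generation at 37 C in 5% CO2. Detection reagent is then added and luminescence measured.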
# Pf growth 96h = Primary qHTS for delayed death inhibitors of the malarial parasite plastid, 96 hour incubation; P. falciparum luciferase reporter growth, 96 h; Potency, µM (series often up to 28.7 µM), for inactives: at the highest dose activity change, negative = inhibition, actives largely listed as inhibitors; 320,000 compounds, 6.9% hits; AID 504834, 2011
#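 Cell-based qHTS: luciferase-tagged P. falciparum in erythrocytes (2% hematocrit, 0.05% parasitemia final) incubated with compounds for 96 hours, 37 C, 5% CO2; luciferase detection reagent then added and luminescence measured.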
# Active calls of the source: *; u = inconclusive; x = not tested or not shown; [ ] = another dose, or the depositor's remark. An excerpt weighted towards active compounds, which were near 11% of everything screened. The call rests on the fitted dose curve; in most records, active means well fitted curve in the direction sought with a large enough effect; inconclusive means small, poorly fitted or top-dose-only effect, or another doubt; inactive means no such curve, though single readings can be large; an effect the other way counts as inactive or inconclusive. Unless noted, on the % scale 0 is the no-effect control and ±100 the full control effect; potency means the concentration at half of the fitted maximal effect.
SMILES,AMA1-RON2 inh,HCV inh,Pf growth 48h,Pf growth 96h
CC(C(=O)c1ccc(-c2ccccc2)cc1)[n+]1cccc(C(N)=O)c1 (stereo not drawn),-7%,10%,3%,9.3µM*
CN(C)CCCNCC(=O)NN(c1ccccc1)c1ccccc1,31%,-30%,-1%,61%
CN(C)c1ccc(-c2nn3c(-c4cccnc4)nnc3s2)cc1,6%,-11%,u,1%
O=C(CSC1=NCCN1)NC(c1ccccc1)c1ccccc1,2%,10µM*,u,-20%
CCS(=O)(=O)N1CCC(C(=O)NCc2ccco2)CC1,-2%,19%,1%,-153%
O=C(NCc1cccc2[nH]ccc12)C1CCC(=O)N(CCc2ccccc2)C1 (stereo not drawn),-6%,10%,-15%,u
Cc1ccc(C)c(S(=O)(=O)N2CCCC2CNC(=O)c2ccc([N+](=O)[O-])cc2)c1 (stereo not drawn),5%,11µM*,10µM*,u
C/C(CC(=O)Nc1ccccn1)=N\NC(=O)c1ccncc1,x,x,u,17%
CCOc1ccc(NC(=O)NNC(=O)COc2ccc3ccccc3c2)cc1,49%,8%,-1%,2.6µM*
C=CCc1c(C)nc(-c2ccccc2)nc1Nc1ccccc1O,2%,u,5.2µM*,u
CCc1ccc(C2=NN(CCC(=O)NCc3cccs3)C(=O)CC2)cc1,-3%,6%,u,12%
CC(C(=O)Nc1ccccc1C#N)N1C(=O)NC2(CCCCCC2)C1=O (stereo not drawn),-1%,u,-4%,-16%
C=C[C@H](CC(C)C)N(Cc1ccccc1)S(=O)(=O)N(Cc1ccc(OC)cc1)[C@H](C=C)CC(C)C,-1%,-5%[8.37 µM],5.2µM*,u
CC(C)N(Cc1cnn(C)c1)Cc1nc(COc2ccccc2)no1,-5%,12%,-17%,77%
COc1ccccc1CNC(=O)c1cc2c(C)nn(Cc3ccc(F)cc3)c2s1,-4%,7.1µM*,u,12µM*
Cc1nnc(SCC(=O)c2ccc(Cl)cc2)n(N)c1=O,-25%,3%,0%,0%
Cc1ccc(S(=O)(=O)N2CCC(=O)N(C(COCc3ccccc3)Cc3ccccc3)CC2)cc1 (stereo not drawn),1%,-8%,10µM*,10µM*
COc1ccc(CN2C(=O)c3ccccc3C2C(=O)NCCc2ccccc2)c(OC)c1 (stereo not drawn),-6%,-7%,u,8.3µM*
CCNC(=O)CC1C(=O)N(c2cccc(OC)c2)C(=O)N1CCOC (stereo not drawn),6%,19%,2%,x
COCCn1c(SCC(=O)Nc2cc(C)on2)nnc1C(C)C,-5%,12%,11%,-19%
N#C/C(=C(\O)c1cc(Cl)sc1Cl)c1nc2ccccc2[nH]1,72%,-5%,9%,14%
COCCn1c(SC(C(=O)Nc2cc(C)ccc2OC)c2ccccc2)nnc1-c1ccc(Cl)cc1 (stereo not drawn),-2%,9%,13µM*,9.3µM*
Cc1cccc(N2CCN(C(=O)c3c(C)nn(Cc4ccccc4Cl)c3C)CC2)c1C,-3%,32µM*,x,7.4µM*
CCOC(=O)Cn1nc(C)c(NC(=O)c2ccc(Cl)c([N+](=O)[O-])c2)c1C,1%,-10%,-11%,7%
OCC1(CC2CCCCO2)CCN(Cc2cccc(O)c2)CC1 (stereo not drawn),21%,2%,6%,-12%
SMILES,AMA1-RON2 inh,HCV inh,Pf growth 48h,Pf growth 96h
CCc1nc(Nc2ccccc2)c2oc3ccccc3c2n1,0%,u,-15%,0%
Cc1ccc(-n2c(N)c(C(=O)Nc3c(C)n(C)n(-c4ccccc4)c3=O)c3nc4ccccc4nc32)cc1,-13%,11µM*,9.3µM*,u
O=C(Nn1cnnc1)c1ccccc1Cl,-10%,8%,3%,8.3µM*
Nc1nonc1-n1nnc(C(=O)N/N=C/c2cccc(F)c2)c1-c1ccc2c(c1)OCO2,-4%,6%,0.12µM*,0.066µM*
NC(=O)C1CCN(CC(O)CSc2ccccc2)CC1 (stereo not drawn),5%,9%,16%,13%
CCOc1cccc(/C=N/Nc2nc(N3CCCC3)nc(N3CCCC3)n2)c1O,70%,u,0.83µM*,-2%
Cc1ccc(/C(N)=N/OC(=O)c2ccc3ccccc3c2)cc1,-6%,u,u,-20%
COc1c(C)cc(Br)cc1C(=O)Nc1ccccc1N1CCN(C(=O)c2ccccc2)CC1,11%,u,u,-3%
COc1ccc(C2/C=C\CN(C(=O)C3CC3)[C@H](Cc3ccccc3)C(=O)N2Cc2ccc(F)cc2)cc1 (stereo partly drawn),-11%,-10%[8.37 µM],10µM*,u
CCC1Sc2ccc(S(=O)(=O)Nc3ccc(OC)c(OC)c3)cc2NC1=O (stereo not drawn),-1%,10µM*,11%,0%
C=CC(=O)NCCCc1cc(C(C)(C)C)c(O)c(C(C)(C)C)c1,0%,u,12µM*,0%
COc1ccc2oc3c(ccc[n+]3C)c(=O)c2c1,-10%,x,x,x
CCn1ccnc1CN(C)Cc1cn(-c2ccc(C)cc2)nc1-c1ccc(F)cc1,-3%,u,0%,19%
CC1Nc2ncnc(N3CCc4ccccc4C3)c2N(Cc2ccc(Cl)cc2)C1=O (stereo not drawn),12%,3%,13µM*,5.2µM*
Cc1ccc(C(=O)Nc2sc3c(c2C(=O)O)CCCCC3)o1,0%,11%,-12%,u
Cc1ccccc1C(=O)Oc1ccc2ccc(O)cc2c1,-5%,-9%,217%,123%
Cc1c(C)c(C)c2[nH]c(-c3ccc4c(c3)OCO4)nc2c1C,0%,u,2.3µM*,2.1µM*
O=C(Cn1c(=O)n(CC2CCCO2)c(=O)c2ccccc21)c1ccccc1 (stereo not drawn),-6%,8%,27%,u
COc1ccc(C)cc1NC(=O)CSc1ccc(-c2ccco2)nn1,-19%,10µM*,-10%,u
CCCc1cc(C(N)=O)c(NC(=O)c2ccco2)s1,23%,u,52%,0.41µM*
COc1ccccc1C(=O)Nc1nnc(-c2ccco2)s1,-7%,-9%,166%,x
CN(C(=O)c1cc2sccc2n1C)C1CCCCC1,-1%,2%,79%,2.6µM*
COc1ccc(NC2=NCC(Cc3ccc(Br)cc3)S2)cc1 (stereo not drawn),18µM*,u,u,u
CCCCCn1c(Sc2ccccc2)nc2c1c(=O)[nH]c(=O)n2C,5%,-6%,-6%,0%
O=C1c2cccnc2C(=O)N1CNc1ccc(Cl)cc1,16%,-17%,39%,7%
CCCCC1=CC2=CC(=O)C(C)(OC(=O)CC)C(=O)C2=CN1c1ccccc1 (stereo not drawn),-3%,-1%,10µM*,13µM*
COc1cccc(C(NC(C)=O)c2nc(-c3csc4ccccc34)cs2)c1 (stereo not drawn),-16%,x,x,x
Cc1ccc(-c2cc(C(=O)N(C)Cc3cnn(C)c3C)c3cc(Br)ccc3n2)cc1,-1%,u,9.3µM*,u
